# Data reported in PMC4336329 (PLoS ONE, 2015).
# The campaign covered roughly 310,000 compounds. About 14,000 (4.5%) showed an effect of 50% or more. Effects have a minus sign here. Shown is part of a subset that was picked to be rich in strong results.
# Biological target: human ether-à-go-go-related gene (hERG) potassium channel (human, UniProt Q12809)
# Assay: primary screen, population patch clamp on CHO cells stably expressing hERG; higher = less effect of the substance
# 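Further: peak tail current of the secondary pulse compared with the same well before compound.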
# Chain of human ether-à-go-go-related gene (hERG) potassium channel (Q12809 whole entry, looked up): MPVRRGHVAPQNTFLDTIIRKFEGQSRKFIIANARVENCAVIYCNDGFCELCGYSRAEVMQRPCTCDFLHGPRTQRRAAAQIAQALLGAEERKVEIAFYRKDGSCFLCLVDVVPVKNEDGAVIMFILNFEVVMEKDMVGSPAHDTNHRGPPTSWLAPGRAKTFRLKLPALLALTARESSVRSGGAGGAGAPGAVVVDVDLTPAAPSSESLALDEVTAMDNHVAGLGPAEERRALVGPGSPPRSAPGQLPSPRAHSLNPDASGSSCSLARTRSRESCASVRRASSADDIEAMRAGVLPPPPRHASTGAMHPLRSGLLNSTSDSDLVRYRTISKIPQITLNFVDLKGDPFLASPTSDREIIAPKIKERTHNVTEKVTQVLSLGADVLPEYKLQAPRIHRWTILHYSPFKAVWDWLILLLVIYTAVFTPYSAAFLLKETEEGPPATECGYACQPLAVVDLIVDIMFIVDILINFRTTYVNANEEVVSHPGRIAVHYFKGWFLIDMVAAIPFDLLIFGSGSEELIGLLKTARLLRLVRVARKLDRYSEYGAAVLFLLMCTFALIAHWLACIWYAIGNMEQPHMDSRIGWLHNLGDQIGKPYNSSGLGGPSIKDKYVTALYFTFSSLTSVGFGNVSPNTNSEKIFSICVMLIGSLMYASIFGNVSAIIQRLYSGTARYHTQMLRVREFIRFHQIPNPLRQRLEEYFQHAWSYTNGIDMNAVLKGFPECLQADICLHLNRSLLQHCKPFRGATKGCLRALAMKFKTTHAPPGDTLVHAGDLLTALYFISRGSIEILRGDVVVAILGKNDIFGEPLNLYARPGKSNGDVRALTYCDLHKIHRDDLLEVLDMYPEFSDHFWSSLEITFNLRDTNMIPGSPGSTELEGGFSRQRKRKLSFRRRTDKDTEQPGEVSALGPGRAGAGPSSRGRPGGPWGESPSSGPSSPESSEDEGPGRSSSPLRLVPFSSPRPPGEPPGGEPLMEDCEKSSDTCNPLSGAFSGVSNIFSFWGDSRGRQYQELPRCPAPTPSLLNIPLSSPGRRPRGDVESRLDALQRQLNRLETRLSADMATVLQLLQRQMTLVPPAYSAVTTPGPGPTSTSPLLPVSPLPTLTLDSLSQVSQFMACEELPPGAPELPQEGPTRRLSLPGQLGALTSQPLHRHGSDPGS
row,SMILES,"hERG current change (%, negative = inhibition) at 10uM"
1,COc1cnc(SCc2c(Cl)cccc2Cl)nc1Cl,-1.4%
2,CC[C@H](C)[C@@H](C(=O)N1CCNCC1)n1cc([C@@H](N)CC(C)C)nn1.Cl,11.9%
3,CC(C)=C(NC(=O)c1ccccc1)C(=O)NCCc1nc2ccccc2[nH]1,9.91%
4,CC1CN(c2ncnc3c2cnn3-c2ccc(Cl)cc2)CC(C)O1 (stereo not shown),0.749%
5,O=C1CN(C(=O)c2ccc(Cl)c(S(=O)(=O)N3CCc4ccccc43)c2)c2ccccc2N1,-21%
6,COc1ccc(NC(=O)C2CCCN(S(=O)(=O)c3ccc4c(c3)CCCN4C(C)=O)C2)cc1 (stereo not shown),9.31%
7,O=C1NC2=C(CCc3ccccc32)C(c2ccc(Br)cc2)N1 (stereo not shown),-56.3%
8,O=C(Nc1ccc(F)cc1)c1oc2ccccc2c1NC(=O)C1CCCC1,-4.15%
9,Cc1cccc(NC(=O)CCN2CCCC(C)C2)c1.Cl (stereo not shown),1.45%
10,COc1cc(OC)cc(OC(=O)c2cccc(S(=O)(=O)N3CCN(C)CC3)c2)c1,-14.1%
11,CCN1C(=O)/C(=C/c2cccs2)N(C)C1=S,-7.99%
12,Cc1c(C)c2ccc(OCC(=O)Nc3ccc(N4CCC(C)CC4)cc3)cc2oc1=O,14.7%
13,COc1ccc(/C=C(\NC(=O)c2ccccc2)C(=O)NCc2cccnc2)cc1,-70.5%
14,O=S(=O)(c1ccc(F)cc1)N1CCC(n2cnc3ccccc32)CC1,-39.7%
15,COc1ccc(-n2nnc3c(SCC(=O)N4CCCc5ccccc54)ncnc32)cc1,13.6%
16,NC(=O)c1oc2ccccc2c1NC(=O)c1nc2ccccc2s1,6.28%
17,Cc1cc(=O)oc2cc(OCC(=O)OCc3nnc(-c4ccccc4)o3)ccc12,14.3%
18,O=C(CN1CCN(c2ccc(Cl)cc2[N+](=O)[O-])CC1)N1CCOCC1,-33.6%
19,CCCCC[C@H]1CN(Cc2ccccc2)C(=O)[C@@H]1CC(=O)NCc1ccccc1,-65.8%
20,C=CCC(=O)NC1CCCc2c1cnn2-c1cc(F)cc(F)c1 (stereo not shown),-75.7%

row,SMILES,"hERG current change (%, negative = inhibition) at 10uM"
1,O=C(CN1CCCC1)Nc1ccc(Cl)cc1C(=O)c1ccccc1.O=C(O)C(=O)O,-46.8%
2,O=c1[nH]c(/C=C/c2ccccc2)c([N+](=O)[O-])c(=O)[nH]1,5.45%
3,CN=c1sc2ccccc2n1CC(O)COc1ccccc1 (stereo not shown),-57.5%
4,COc1ccc(C(C#N)c2ccc(Cl)nn2)cc1 (stereo not shown),-2.07%
5,COC(CNC(=O)c1ccc2c(c1)ncn2C1CCCCCC1)OC,4.09%
6,CCC1CCCCN1CCCNC(=O)c1csc2c1CCCCC2 (stereo not shown),-56.7%
7,Fc1ccccc1Nc1nc(NCc2ccco2)nc(N2CCOCC2)n1,-15.8%
8,Cc1nc2ccccc2c(=O)n1-c1ccc(NS(=O)(=O)c2cc(F)ccc2F)cc1,-11.7%
9,NC(=O)c1ccsc1NC(=O)COC(=O)C1=NNC(=O)CC1,8.28%
10,O=C(NCCCN1CCCC1)Nc1ccccc1[N+](=O)[O-],18.1%
11,CC1CN(CCc2ccccc2)c2nc3c(c(=O)n(C)c(=O)n3C)n2C1 (stereo not shown),-33.9%
12,Cc1ccc(N2CC(C(=O)Nc3nccs3)CC2=O)cc1 (stereo not shown),-5.15%
13,CCOc1nc(N2CCCCC2)nc(-n2cc(-c3ccccc3)nn2)n1,8.93%
14,Cc1cc(-c2ccccc2)c(C#N)c(SCC(N)=O)n1,-3.47%
15,Cc1ccc(CSc2nnc(-c3ccncc3)n2C)cc1,4.36%
16,Cn1c(SCc2ccc(C#N)cc2)nnc1-c1ccncc1,-19.7%
17,Cc1ccc(OC(=O)CCC(=O)Nc2ccc(C(N)=O)cc2)cc1,18.2%
18,C[C@H]1CN=C(Nc2ccccc2)N1CCc1ccccc1,-9.89%
19,CC1C/C(=C/c2cccn2C)C(=O)/C(=C/c2cccn2C)C1 (stereo not shown),9.5%
20,COc1ccc(CN2C[C@H](Cc3ccccc3)[C@@H](CC(=O)Nc3ccccc3)C2=O)cc1,-10.5%
